# Values joined by “and” are separate entries in the source; they are usually repeats but may differ in a detail not shown here. Equal entries are not always repeated. Records with an inconclusive call do not appear. Where a call stands in place of a potency, no number is given. Where a structure was tested more than once in an assay, its records may differ in their call. Active and inactive are the calls of the source. Unless noted, calls follow the shape of the dose curve; as a rule, active = well fitted curve in the direction sought with a large enough effect in the repeat runs; inconclusive = weak or mixed curves; inactive = no such curve, though single readings can be large; an effect the other way counts as inactive or inconclusive.
# Legend:
# [1] = qHTS assay to identify small molecule agonists of H2AX - cell viability counter screen (AID 1224847; calls by dose curve; also: nearly all actives have a fitted effect of over 30% in size; also: potency is read from the fitted curve at half-maximal effect)
# Summary of the method: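 Quantitative HTS viability measurement: CHO-K1 wild-type cells in serum (10% FBS) medium, short 3 hr drug exposure at 37C with 0.76% DMSO, CellTiter-Glo luminescent detection.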
# [2] = qHTS RealTime-Glo MT Cell Viability Assay in HEK293 cells - 32 hour (AID 1224868); also: nearly all actives have a fitted effect of over 50% in size; also: potency is read from the fitted curve at half-maximal effect
# Summary of the method: (§1)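 Nonlytic real-time viability readout: viable cells convert prosubstrate to NanoLuc substrate, giving luminescence proportional to live cell number. HEK293, 600 cells/well, compound added after 5 h, continuous culture at 37 C.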
# [3] = A CellTox Green Cytotoxicity Assay to monitor cytotoxicity in HEK293 cells - 0 hour (AID 1224869); also: nearly all actives have a fitted effect of over 50% in size
# Summary of the method: (§2)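 Read-out: fluorescence of a cell-impermeant cyanine dye staining DNA of dead cells, proportional to cytotoxicity. HEK293, 600 cells/well with reagent, compound (23 nL DMSO) added after 5 h; reads at 0, 8, 16, 24, 32, 40 h.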
# [4] = qHTS RealTime-Glo MT Cell Viability Assay in HepG2 cells - 40 hour (AID 1224870); also: nearly all actives have a fitted effect of over 50% in size; also: potency is read from the fitted curve at half-maximal effect
# Summary of the method: (§3)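 HepG2 cells mixed with RealTime-Glo MT reagents (NanoLuc plus cell-permeant prosubstrate) were seeded at 600 cells/well, incubated 5 h at 37 C/5% CO2, then pinned with compounds in DMSO; nonlytic luminescence tracked viability during 40 h treatment.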
# [5] = A CellTox Green Cytotoxicity Assay to monitor cytotoxicity in HEK293 cells - 40 hour (AID 1224871); also: nearly all actives have a fitted effect of over 45% in size; also: potency is read from the fitted curve at half-maximal effect
# Summary of the method: as §2
# [6] = qHTS RealTime-Glo MT Cell Viability Assay in HEK293 cells - 16 hour (AID 1224872); also: nearly all actives have a fitted effect of over 50% in size; also: potency is read from the fitted curve at half-maximal effect
# Summary of the method: as §1
# [7] = qHTS RealTime-Glo MT Cell Viability Assay in HepG2 cells - 8 hour (AID 1224873); also: nearly all actives have a fitted effect of over 55% in size; also: potency is read from the fitted curve at half-maximal effect
# Summary of the method: as §3
# [8] = qHTS RealTime-Glo MT Cell Viability Assay in HEK293 cells - 40 hour (AID 1224874); settings: RealTime-Glo luminescence; max response: stronger effect = lower value; also: nearly all actives have a fitted effect of over 50% in size; also: potency is read from the fitted curve at half-maximal effect
# Summary of the method: (§4)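 Luminescence readout at each listed time point; HEK293, 600 cells/well, RealTime-Glo MT reagent added with cells; compounds pinned (23 nL in DMSO) after 5 h at 37 C; continuous culture at 37 C.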
# [9] = A CellTox Green Cytotoxicity Assay to monitor cytotoxicity in HEK293 cells - 24 hour (AID 1224875); also: nearly all actives have a fitted effect of over 45% in size; also: potency is read from the fitted curve at half-maximal effect
# Summary of the method: as §2
# [10] = A CellTox Green Cytotoxicity Assay to monitor cytotoxicity in HepG2 cells - 16 hour (AID 1224876); also: nearly all actives have a fitted effect of over 45% in size; also: potency is read from the fitted curve at half-maximal effect
# Summary of the method: (§5)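 HepG2, 600 cells/well premixed w/ CellTox Green; 5 h settle, 37 C/5% CO2; pintool cpd add (DMSO); 37 C, 40 h; fluorescence read at 0, 8, 16, 24, 32, 40 h.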
# [11] = A CellTox Green Cytotoxicity Assay to monitor cytotoxicity in HepG2 cells - 24 hour (AID 1224878); also: nearly all actives have a fitted effect of over 45% in size; also: potency is read from the fitted curve at half-maximal effect
# Summary of the method: as §5
# [12] = A CellTox Green Cytotoxicity Assay to monitor cytotoxicity in HepG2 cells - 40 hour (AID 1224879); also: nearly all actives have a fitted effect of over 40% in size; also: potency is read from the fitted curve at half-maximal effect
# Summary of the method: as §5
# [13] = qHTS RealTime-Glo MT Cell Viability Assay in HEK293 cells - 0 hour (AID 1224880); also: nearly all actives have a fitted effect of over 45% in size; also: potency is read from the fitted curve at half-maximal effect
# Summary of the method: as §4
# [14] = A CellTox Green Cytotoxicity Assay to monitor cytotoxicity in HEK293 cells - 32 hour (AID 1224881); also: nearly all actives have a fitted effect of over 40% in size; also: potency is read from the fitted curve at half-maximal effect
# Summary of the method: as §2
# [15] = qHTS RealTime-Glo MT Cell Viability Assay in HepG2 cells - 24 hour (AID 1224867); also: nearly all actives have a fitted effect of over 50% in size; also: potency is read from the fitted curve at half-maximal effect
# Summary of the method: (§6)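 Luminescence read-out: viable HepG2 cells reduce a prosubstrate to a NanoLuc substrate, giving a signal proportional to live cell number. Reads taken at 0, 8, 16, 24, 32 and 40 h of compound exposure at 37 C.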
# [16] = qHTS RealTime-Glo MT Cell Viability Assay in HepG2 cells - 32 hour (AID 1224877); also: nearly all actives have a fitted effect of over 55% in size; also: potency is read from the fitted curve at half-maximal effect
# Summary of the method: as §6
# [17] = qHTS assay to identify small molecule agonists of the hypoxia (HIF-1) signaling pathway (AID 1224846; active = well fitted activation curve with a large enough effect in the signal ratio in the repeat runs, not every such curve was filed as active; the % refers to the signal ratio)
# Summary of the method: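 Beta-lactamase FRET read-out (CCF4-AM substrate) from ME-180 cells carrying an HRE-driven bla reporter, after 17 hrs compound exposure at 37C/5% CO2. Cells were seeded at 2,000 per well in 0.5% dialyzed FBS medium and preincubated 5 hrs.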
# [18] = qHTS assay to identify small molecule antagonists of the estrogen related receptor (ERR) signaling pathway from Tox21 library (AID 1224848); also: nearly all actives have a fitted effect of over 50% in size; also: potency is read from the fitted curve at half-maximal effect
# Summary of the method: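 First, 2,000 ERR cells per well were plated and held 6 h at 37 C/5% CO2. Next, compounds in DMSO were pinned in and left 18 h at 37 C. Finally, ONE-Glo was added and luminescence read after 30 min at room temperature.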
# [19] = qHTS assay to identify small molecule agonists of the estrogen related receptor (ERR) signaling pathway from Tox21 library (AID 1224849; calls by dose curve; also: nearly all actives have a fitted effect of over 15% in size); settings: ERR reporter cell line, ONE-Glo luciferase, 18 h
# Summary of the method: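 Luminescence readout (ONE-Glo, 30 min RT) after 18 h compound exposure at 37 C of NTP-supplied ERR reporter cells; cells were plated 6 h before compound addition by pin tool.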
smiles,measurement,setting,value
CC[n+]1c(-c2ccccc2)c2cc(N)ccc2c2ccc(N)cc21,Potency,[1],inactive
same,Potency,[2],4.34 µM (active) and 5.35 µM (active)
same,Potency,[3],inactive
same,Potency,[4],inactive
same,Potency,[5],inactive
same,Potency,[6],17.3 µM (active) and 23.9 µM (active)
same,Potency,[7],inactive
same,Potency,[8],3.45 µM (active) and 2.13 µM (active)
same,Potency,[9],inactive
same,Potency,[10],inactive
same,Potency,[11],inactive
same,Potency,[12],inactive
same,Potency,[13],inactive
same,Potency,[14],inactive
CCCCCCCCCc1ccc(O)cc1,Potency,[1],90.7 µM (active) and 101 µM (active)
same,Potency,[15],inactive
same,Potency,[2],9.87 µM (active) and 5.49 µM (active)
same,Potency,[3],inactive
same,Potency,[4],inactive
same,Potency,[5],44.1 µM (active) and inactive
same,Potency,[6],6.99 µM (active) and 4.36 µM (active)
same,Potency,[7],inactive
same,Potency,[8],11.1 µM (active) and 6.92 µM (active)
same,Potency,[10],39.3 µM (active)
same,Potency,[16],inactive
same,Potency,[11],44.1 µM (active) and 38.9 µM (active)
same,Potency,[12],24.8 µM (active)
same,Potency,[13],inactive
Clc1cccc(C(Cl)(Cl)Cl)n1,outcome,[17],inactive
same,Potency,[1],inactive
same,Potency,[15],inactive
same,Potency,[2],inactive
same,Potency,[3],inactive
same,Potency,[6],inactive
same,Potency,[7],inactive
same,max response,[8],2.13% (inactive) and -1.58% (inactive)
same,Potency,[9],inactive
same,Potency,[16],inactive
same,Potency,[13],inactive
same,Potency,[14],inactive
CCOP(=S)(OCC)SCn1c(=O)oc2cc(Cl)ccc21,outcome,[17],inactive
same,Potency,[15],inactive
same,Potency,[2],29.5 µM (active)
same,Potency,[3],inactive
same,Potency,[5],inactive
same,Potency,[6],26.3 µM (active) and 19.5 µM (active)
same,Potency,[7],inactive
same,Potency,[8],29.5 µM (active)
same,Potency,[9],inactive
same,Potency,[10],inactive
same,Potency,[16],inactive
same,Potency,[11],inactive
same,Potency,[12],inactive
same,Potency,[13],inactive
same,Potency,[14],inactive
CNC(=O)CSP(=S)(OC)OC,outcome,[17],inactive
same,Potency,[1],inactive
same,Potency,[15],inactive
same,Potency,[2],inactive
same,Potency,[3],inactive
same,Potency,[4],inactive
same,Potency,[5],inactive
same,Potency,[6],inactive
same,Potency,[7],inactive
same,max response,[8],-14.6% (inactive) and -0.812% (inactive)
same,Potency,[9],inactive
same,Potency,[10],inactive
same,Potency,[16],inactive
same,Potency,[11],inactive
same,Potency,[12],inactive
same,Potency,[13],inactive
same,Potency,[14],inactive
N#Cc1c(Cl)c(Cl)c(Cl)c(C#N)c1Cl,Potency,[1],55.6 µM (active)
same,Potency,[15],21.5 µM (active) and 4.9 µM (active)
same,Potency,[2],1.7 µM (active) and 1.23 µM (active)
same,Potency,[3],inactive
same,Potency,[4],19.1 µM (active) and 3.47 µM (active)
same,Potency,[5],6.79 µM (active) and 5.49 µM (active)
same,Potency,[6],3.4 µM (active) and 1.55 µM (active)
same,Potency,[7],42.8 µM (active) and 11 µM (active)
same,Potency,[8],1.7 µM (active) and 1.1 µM (active)
same,Potency,[9],12.1 µM (active) and 9.77 µM (active)
same,Potency,[10],24.1 µM (active) and 6.92 µM (active)
same,Potency,[16],19.1 µM (active) and 3.89 µM (active)
same,Potency,[11],24.1 µM (active) and 3.09 µM (active)
same,Potency,[12],19.1 µM (active) and 2.45 µM (active)
same,Potency,[13],inactive
Cc1ccc(N=CN(C)C=Nc2ccc(C)cc2C)c(C)c1,outcome,[17],inactive
same,Potency,[1],101 µM (active) and inactive
same,Potency,[15],inactive
same,Potency,[2],43.8 µM (active) and 43.6 µM (active) and inactive
same,Potency,[3],inactive
same,Potency,[4],inactive
same,Potency,[5],inactive
same,Potency,[6],43.8 µM (active) and 38.9 µM (active) and inactive
same,Potency,[7],inactive
same,Potency,[8],43.8 µM (active) and 43.6 µM (active)
same,max response,[8],-1.79% (inactive)
same,Potency,[9],inactive
same,Potency,[10],inactive
same,Potency,[16],inactive
same,Potency,[11],43.6 µM (active) and inactive
same,Potency,[12],43.6 µM (active) and inactive
same,Potency,[13],inactive
ClC(Cl)(Cl)c1ccccc1,outcome,[17],inactive
same,Potency,[1],inactive
same,Potency,[15],inactive
same,Potency,[2],inactive
same,Potency,[3],inactive
same,Potency,[4],inactive
same,Potency,[5],inactive
same,Potency,[6],inactive
same,Potency,[7],inactive
same,max response,[8],8.54% (inactive) and -1.53% (inactive)
same,Potency,[9],inactive
same,Potency,[10],inactive
same,Potency,[16],inactive
same,Potency,[11],inactive
same,Potency,[12],inactive
same,Potency,[13],inactive
CNC(=S)S,outcome,[17],inactive
same,Potency,[1],inactive
same,Potency,[15],inactive
same,Potency,[2],inactive
same,Potency,[3],inactive
same,Potency,[4],inactive
same,Potency,[5],inactive
same,Potency,[6],inactive
same,Potency,[7],inactive
same,max response,[8],24.9% (inactive) and 0.0192% (inactive)
same,Potency,[9],inactive
same,Potency,[10],inactive
same,Potency,[16],inactive
same,Potency,[11],inactive
same,Potency,[12],inactive
same,Potency,[13],inactive
same,Potency,[14],inactive
CC(C)=CC1C(C(=O)OCc2cccc(Oc3ccccc3)c2)C1(C)C (configuration not stated),outcome,[17],inactive
same,Potency,[18],inactive
same,"activity change, positive = activation",[19]; at 42.5 µM (top of the series),-0.963% (inactive)
same,"activity change, positive = activation",[19]; at 92.4 µM (top of the series),-0.843% (inactive)
same,Potency,[15],inactive
same,Potency,[2],inactive
same,Potency,[4],inactive
same,Potency,[5],inactive
same,Potency,[6],inactive
same,Potency,[7],inactive
same,max response,[8],-1.31% (inactive) and -6.07% (inactive)
same,Potency,[9],inactive
same,Potency,[10],inactive
same,Potency,[16],inactive
same,Potency,[11],inactive
same,Potency,[12],inactive
same,Potency,[13],inactive
same,Potency,[14],inactive
CC(C)Nc1ccc(Nc2ccccc2)cc1,Potency,[1],50.3 µM (active) and 89.8 µM (active)
same,Potency,[18],15.3 µM (active) and 48.6 µM (active)
same,"activity change, positive = activation",[19]; at 92.4 µM (top of the series),-81.7% (inactive) and -69.9% (inactive)
same,Potency,[15],54.7 µM (active) and 49 µM (active)
same,Potency,[2],17.3 µM (active) and 19.5 µM (active)
same,Potency,[3],inactive
same,Potency,[5],48.8 µM (active) and 49 µM (active)
same,Potency,[6],17.3 µM (active) and 19.5 µM (active)
same,Potency,[7],48.8 µM (active) and 38.9 µM (active)
same,Potency,[8],17.3 µM (active) and 17.4 µM (active)
same,Potency,[9],48.8 µM (active) and 54.9 µM (active)
same,Potency,[10],inactive and 49 µM (active)
same,Potency,[16],54.7 µM (active)
same,Potency,[11],43.6 µM (active)
same,Potency,[12],43.6 µM (active)
same,Potency,[13],7.73 µM (active) and 19.5 µM (active)
same,Potency,[14],48.8 µM (active) and 49 µM (active)
